# Assays:
# [1] = test system: CHO; assay: % viability of CHO cells (MTT); higher = less toxic; settings: 48 h
# How it was run: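 Viability was given as a percentage of untreated cells and measured colorimetrically by the tetrazolium (MTT) assay. Before this, CHO cells at 10^6 cells/well in 200 µL attached overnight, then received fresh medium containing compound at 2 or 20 µM for 48 h.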
# [2] = test system: HepG2-A16-CD81; assay: % inhibition of HepG2 viability (CellTiter-Glo); higher = more toxic; settings: 5 µM
# [3] = test system: Plasmodium falciparum NF54 stage IV/V gametocytes; assay: % inhibition of gametocyte viability (PrestoBlue); higher = more inhibition; settings: 48 h
# How it was run: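 Values are percent inhibition of gametocyte viability, normalised to vehicle and kill controls in a single run. Stage IV/V NF54 gametocytes (2% gametocytaemia, 5% haematocrit, 100 µL/well) were held with compound at 1 or 5 µM for 48 h at 37 °C, stationary and hypoxic. Viability was read as 612 nm fluorescence on 70 µL of supernatant after a 2 h incubation with 10 µL PrestoBlue.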
# [4] = test system: Plasmodium falciparum NF54 asexual blood stage; assay: % inhibition of asexual blood stage proliferation (pLDH); higher = more inhibition; settings: 72 h
# How it was run: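 Using 96-well plates, the screen was run twice on separate occasions with Plasmodium falciparum NF54 ring-stage cultures at 1% haematocrit and 2% parasitaemia. Each culture was exposed to compound at 2 or 20 µM for 72 h at 37 °C under a gas mix of 4% CO2, 3% O2 and 93% N2. After incubation, the parasite lactate dehydrogenase assay was read colorimetrically at 620 nm. From this readout, percent inhibition of asexual proliferation was derived against control wells.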
# [5] = test system: Plasmodium falciparum NF54 stage IV/V gametocytes; assay: % inhibition of gametocyte viability (ATP bioluminescence); higher = more inhibition; settings: 24 h
# How it was run: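 Viability of stage IV/V NF54 gametocytes is given as percent inhibition, normalised to control wells in a single run. Gametocytes enriched on density gradients were seeded at 30,000 per well in 96-well plates with compound at 1 or 5 µM and held at 37 °C for 24 h. ATP was then read with the Promega BacTiter Glo bioluminescence system.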
# [6] = test system: Plasmodium falciparum NF54 stage IV/V gametocytes; assay: % inhibition of gametocyte viability (luciferase reporter); higher = more inhibition; settings: 48 h
# How it was run: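 Compound at 1 or 5 µM was added to stage IV/V NF54-Pfs16-GFP-Luc gametocytes (2% gametocytaemia, 2% haematocrit) and incubated stationary and hypoxic at 37 °C for 48 h. A GloMax-Multi+ reader measured luminescence over 10 s integration on 30 µL lysate plus 30 µL Promega luciferin substrate. Percent inhibition values were normalised to controls within a single run.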
# [7] = test system: Plasmodium berghei ANKA liver stage in HepG2-A16-CD81; assay: % inhibition of liver stage parasite viability (luciferase); higher = more inhibition; settings: 5 µM; 48 h
# Procedure: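 Single-concentration screen of the MMV Pandemic Response Box. P. falciparum NF54 asexual blood stages: pLDH assay, 72 h at 37 °C, 2 and 20 µM, n=2. Stage IV/V gametocytes (NF54): luciferase reporter (NF54-Pfs16-GFP-Luc, 48 h), ATP bioluminescence (24 h) and PrestoBlue (48 h) at 1 and 5 µM, n=1. P. berghei liver stage (luciferase in HepG2-A16-CD81, 48 h post infection) at 5 µM, n=4. All normalised to DMSO and kill controls as % inhibition.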
# 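For % inhibition of HepG2 viability (CellTiter-Glo) in this document: HepG2-A16-CD81 hepatoma cells plated as in the liver-stage assay but without sporozoites, with DMSO wells as negative and 25 µM puromycin as positive control.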
SMILES,% viability of CHO cells ([1]; 2 µM) [%],% viability of CHO cells ([1]; 20 µM) [%],% inhibition of HepG2 viability [2] [%],% inhibition of gametocyte viability ([3]; 1 µM) [%],% inhibition of gametocyte viability ([3]; 5 µM) [%],% inhibition of asexual blood stage proliferation ([4]; 2 µM) [%],% inhibition of asexual blood stage proliferation ([4]; 20 µM) [%],% inhibition of gametocyte viability ([5]; 1 µM) [%],% inhibition of gametocyte viability ([5]; 5 µM) [%],% inhibition of gametocyte viability ([6]; 1 µM) [%],% inhibition of gametocyte viability ([6]; 5 µM) [%],% inhibition of liver stage parasite viability [7] [%]
COc1c(F)c(F)cc2c(=O)c(C(=O)O)cn(C3CC3)c12,82.2,80.7,3.68,16.8,16.9,20.8,56.5,< 0,< 0,< 0,< 0,–
CC1(C)[C@H](C(=O)O)N2C(=O)C[C@H]2S1(=O)=O,–,–,–,< 0,< 0,11.2,34.3,< 0,< 0,< 0,< 0,20.3
CC(C)n1cnc2c(NCc3ccccc3)nc(NCc3ccccc3)nc21,104,58.3,7.56,< 0,< 0,45.5,60.5,< 0,< 0,< 0,< 0,–
O=C(Nc1nnc(-c2ccc(Cl)cc2)o1)c1ccc(F)cc1,94.3,106,-1.68,< 0,0.779,23.1,-13.5,< 0,< 0,< 0,1.27,–
Oc1c(C(Nc2ccccn2)c2ccccc2)ccc2cccnc12 (centres undefined),115,68.7,10.2,49,26.9,71.8,88.8,< 0,40.6,0.252,33.3,–
CCCC(=O)OCCc1ccccc1,114,99.3,0.113,10.7,4.24,8.06,16.5,< 0,< 0,< 0,0.854,–
Cc1cc(C)n2nc(C(=O)NS(=O)(=O)c3c(C)cccc3OC(F)(F)F)nc2n1,110,122,8.44,33.8,85.1,33.6,59.9,< 0,< 0,14.1,14.2,–
NNC(=O)c1ccncc1,94.3,96.5,8.54,< 0,4.24,40.1,71.2,< 0,< 0,17.1,< 0,–
CC(C)C(=O)N[C@H]1[C@H]([C@H](O)[C@H](O)CO)OC(C(=O)O)=C[C@@H]1N=[N+]=[N-],91.9,113,5.84,< 0,14.9,9.36,29.6,1.53,< 0,< 0,< 0,–
CC(C)(C)c1cccc(-c2nc3cc(C(=N)N)ccc3[nH]2)c1O,98.4,106,-1.3,< 0,41.8,21.4,79.9,0.668,3.93,< 0,14.8,–
O=C(NCc1ccccc1Cl)c1cnc2ccccc2n1,106,124,5.29,< 0,< 0,6.58,48.8,< 0,< 0,< 0,< 0,–
C=CCN(C(=O)OCc1ccc([N+](=O)[O-])cc1)C1CCN(CC[C@](C)(CN(C)S(=O)(=O)c2ccccc2)c2ccccc2)CC1,129,122,-6.75,4.29,13.4,59.7,78.9,< 0,32,2.56,< 0,–
CC(C)(C)NC(=O)[C@@H]1C[C@@H]2CCCC[C@@H]2CN1C[C@@H](O)[C@H](Cc1ccccc1)NC(=O)[C@H](CC(N)=O)NC(=O)c1ccc2ccccc2n1,89,114,10.9,< 0,19.6,40,58.3,< 0,< 0,< 0,< 0,–
Nc1nc(O)c2ncn(COCCO)c2n1,98.5,121,1.64,< 0,15.7,21.3,31.7,< 0,< 0,< 0,< 0,–
COc1ccc(SCC(=O)N2c3ccccc3Sc3ccccc32)cc1,91,110,7.46,< 0,< 0,0.401,35.5,< 0,< 0,< 0,< 0,–
Nc1nc(Nc2ccc3nc(-c4ccc(F)cc4)cc(N)c3c2)cc(-c2ccccc2)n1,-4.05,-8.47,-4.55,32.5,84.6,83,96.9,95.5,95,98.5,98.6,–
O=c1cc(Nc2ccc3ccccc3c2)[nH]c(=O)[nH]1,85.2,85.2,4.08,< 0,4.14,1.56,3.03,< 0,< 0,< 0,1.22,–
O=C(NC(=O)N1CCCc2ccccc21)c1ccc(Cl)cc1Cl,95.4,99.1,-0.619,0.538,13.4,1.37,-6.87,< 0,< 0,< 0,< 0,–
CCC(C)NCC(O)Cn1c2ccc(Cl)cc2c2cc(Cl)ccc21 (centres undefined),112,1.87,1.41,33.3,87.6,68.7,81.8,6.9,68.2,< 0,91,–
O=C(c1ccc(F)cc1)N1CCN2C(=O)c3ccccc3C12c1ccccc1 (centres undefined),116,109,-0.867,13.1,10.8,37.1,83.7,< 0,< 0,< 0,< 0,–
Cc1ccc(NC(=O)c2ccc(CN3CCN(C)CC3)cc2)cc1Nc1nccc(-c2cccnc2)n1,87.6,50.2,6.65,< 0,< 0,60.6,98.3,< 0,< 0,0.104,< 0,–
